This note sets out measurements from PubChem BioAssay (NCI).

This is part of a sample that, as a whole, favours compounds with a hit. Of some 83,000 tested, about 20% had one in any assay.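 Activity criterion: percent growth below 10, measured after cells in 96-well plates were exposed to a single compound concentration for 48 hours.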 A number with no mark means an inactive call. Calls of active or inactive are those of the source.

Test systems include DU-145 prostate; K-562 leukemia; MALME-3M melanoma; MDA-MB-231 breast; RXF 393 renal; SF-268 CNS; SF-295 CNS; SF-539 CNS; UACC-257 melanoma; M14 melanoma; HCT-15 colon; HT29 colon; SNB-75 CNS; SNB-19 CNS; U251 CNS; SK-MEL-5 melanoma; UACC-62 melanoma; LOX IMVI melanoma; SK-MEL-28 melanoma; PC-3 prostate.
What all share (experiment): NCI-60 one-dose screen, 48 h (100 = growth as untreated, 0 = no growth, -100 = all killed)
Common to all, as to settings: 10 µM unless noted

`CCn1c(O)c(/C=N/NC(=O)C(C)c2ccc(CC(C)C)cc2)sc1=S` (configuration not stated): the growth with DU-145 prostate was 22.1%; in the assay on K-562 leukemia, 9.15% (active); with MALME-3M melanoma, 64.3%; in the assay on MDA-MB-231 breast, 35.4%; with RXF 393 renal it was 9.92% (active); in the assay with SF-268 CNS, 32.9%. In addition, the growth with SF-295 CNS was 15.8%; in the assay on SF-539 CNS, -13.5% (active); in the assay on UACC-257 melanoma, 51.9%; in the assay with M14 melanoma, 6.26% (active); with HCT-15 colon, 17.6%; in the assay on HT29 colon, 10.1%. Moreover, the growth in the assay on SNB-75 CNS was -2% (active); with SNB-19 CNS, 37.5%; in the assay with U251 CNS it was 15.6%; in the assay with SK-MEL-5 melanoma it was 17%; in the assay with UACC-62 melanoma, 46%; in the assay with LOX IMVI melanoma, 27.1%. In the assay on SK-MEL-28 melanoma, the growth is 69.6%.

For the compound `CC(=O)O[C@H]1[C@@H]2OC(=O)C(CSc3ccccc3)[C@@H]2C[C@H]2O[C@]2(C)CC/C=C(\C)CCC[C@@H]1C` (some centres not stated), the growth in the assay with DU-145 prostate was 1.69% (active); with K-562 leukemia, 63.1%; with MALME-3M melanoma, 87.2%; in the assay on MDA-MB-231 breast, 14.9%; with RXF 393 renal it was -53.3% (active); in the assay with SF-268 CNS, 44.7%. Moreover, the growth was 49.3% in the assay on SF-295 CNS; 57% with SF-539 CNS; 15.8% in the assay with UACC-257 melanoma; 51.7% in the assay on M14 melanoma; 12.8% in the assay with HCT-15 colon; 19.5% with HT29 colon. For the same compound, the growth with SNB-75 CNS was 37.1%; with SNB-19 CNS, 68%; in the assay with U251 CNS, 51.6%; in the assay with SK-MEL-5 melanoma, 47%; in the assay on UACC-62 melanoma, 38.3%; in the assay with LOX IMVI melanoma, 28.4%. Further, in the assay with SK-MEL-28 melanoma, the growth was 37.7%.

Regarding `Cc1ccc2oc(=O)cc(C3c4ccc([nH]4)C(c4cc(=O)oc5ccc(C)cc45)c4ccc([nH]4)C(c4cc(=O)oc5ccc(C)cc45)c4ccc([nH]4)C(c4cc(=O)oc5ccc(C)cc45)c4ccc3[nH]4)c2c1` (configuration not stated), the growth in the assay with DU-145 prostate was -46.3% (active); in the assay with K-562 leukemia it was -26% (active); with MALME-3M melanoma it was -35.1% (active); with MDA-MB-231 breast, -53.8% (active); in the assay with RXF 393 renal it was -87.3% (active); in the assay on SF-268 CNS, -39.5% (active). For the same compound, the growth with SF-295 CNS is -78.2% (active); in the assay with SF-539 CNS, -75.1% (active); with UACC-257 melanoma, -67.7% (active); in the assay with M14 melanoma it was -71.9% (active); in the assay with HCT-15 colon, -46.9% (active); with HT29 colon, -75.7% (active). In addition, the growth with SNB-75 CNS is -42% (active); in the assay with SNB-19 CNS, -29.6% (active); with U251 CNS, -80.7% (active); in the assay on PC-3 prostate, -27.2% (active); with UACC-62 melanoma, -57% (active); with LOX IMVI melanoma it was -70.6% (active). In addition, the growth in the assay on SK-MEL-28 melanoma was -53.2% (active).

For `Nc1nc2ncc(CCNc3ccc(C(=O)O)cc3)nc2c(=O)[nH]1`, the growth with DU-145 prostate is 128%; with K-562 leukemia, 115%; with MALME-3M melanoma, 137%; with MDA-MB-231 breast, 107%; in the assay with RXF 393 renal, 112%; in the assay on SF-268 CNS, 120%. In addition, the growth is 110% with SF-295 CNS; 101% with SF-539 CNS; 104% in the assay with UACC-257 melanoma; 107% with M14 melanoma; 102% with HCT-15 colon; 97.5% in the assay on HT29 colon. Also, the growth in the assay on SNB-75 CNS is 110%; in the assay with SNB-19 CNS it was 111%; in the assay on U251 CNS, 109%; with PC-3 prostate, 92.4%; in the assay with UACC-62 melanoma it was 111%; in the assay on LOX IMVI melanoma it was 102%. Also, in the assay on SK-MEL-28 melanoma, the growth is 118%.

For the compound `O=[N+]([O-])c1cnc(N2CCN(CC3CC3)CC2)nc1N1CCN(CC2CC2)CC1`, the growth with DU-145 prostate was 101%; in the assay on K-562 leukemia, 102%; with MALME-3M melanoma, 97.7%; in the assay on MDA-MB-231 breast, 99.9%; in the assay on RXF 393 renal it was 73.1%; with SF-268 CNS it was 87.7%. In addition, the growth with SF-295 CNS is 99.5%; in the assay with SF-539 CNS, 90.8%; in the assay with UACC-257 melanoma, 108%; with M14 melanoma, 98.2%; with HCT-15 colon, 96%; in the assay on HT29 colon, 87%. Also, the growth in the assay with SNB-75 CNS is 81%; in the assay on SNB-19 CNS, 100%; in the assay on U251 CNS, 98.4%; in the assay on SK-MEL-5 melanoma it was 99.5%; with UACC-62 melanoma, 110%; in the assay on LOX IMVI melanoma it was 99.6%. The growth in the assay with SK-MEL-28 melanoma is 91.3%.

With `O=C1Nc2cc(-c3ccc(O)cc3)ccc2/C1=C/c1ccc[nH]1`, the growth in the assay on DU-145 prostate is 1.75% (active); in the assay with K-562 leukemia, 3.69% (active); in the assay on MALME-3M melanoma it was 15.3%; with MDA-MB-231 breast, 13.2%; in the assay on RXF 393 renal, -27.3% (active); with SF-268 CNS, 21.7%. In addition, the growth with SF-295 CNS was -20.7% (active); in the assay on SF-539 CNS, -14.6% (active); in the assay with UACC-257 melanoma, 20%; in the assay with M14 melanoma, 10.9%; with HCT-15 colon, 7.26% (active); in the assay on HT29 colon, 8.88% (active). Also, the growth was 19% in the assay on SNB-75 CNS; 27.8% in the assay on SNB-19 CNS; 18.9% with U251 CNS; -17.3% (active) in the assay with SK-MEL-5 melanoma; 15.7% with UACC-62 melanoma; -6.81% (active) in the assay on LOX IMVI melanoma. The growth in the assay with SK-MEL-28 melanoma was 23.6%.

As for `COc1ccc(-n2nc(C)c3c(Nc4ccc(NC(=O)Nc5cccc(C(F)(F)F)c5)cc4)ncnc32)cc1`, the growth in the assay with DU-145 prostate is 18.2%; in the assay on K-562 leukemia, 4.37% (active); in the assay on MALME-3M melanoma it was -10.9% (active); with MDA-MB-231 breast, -18.7% (active); in the assay with RXF 393 renal it was -36% (active); in the assay on SF-268 CNS, 22.8%. Further, the growth in the assay on SF-295 CNS was -44.1% (active); with SF-539 CNS it was 2.75% (active); in the assay with UACC-257 melanoma, -1.66% (active); in the assay on M14 melanoma, -0.151% (active); in the assay with HCT-15 colon, 2.47% (active); in the assay with HT29 colon, 1.63% (active). Besides, the growth in the assay on SNB-75 CNS was -7.61% (active); in the assay with SNB-19 CNS it was 12%; in the assay on U251 CNS it was -49.7% (active); in the assay with SK-MEL-5 melanoma, -66.5% (active); in the assay on UACC-62 melanoma it was 3.5% (active); in the assay on LOX IMVI melanoma, -81.9% (active). In the assay on SK-MEL-28 melanoma, the growth is 11.6%.

Regarding `CN1CCN(Cc2ccc(NC(=O)c3cncc(C#Cc4cncn5ccnc45)c3)cc2C(F)(F)F)CC1`, the growth in the assay on DU-145 prostate was 86.2%; in the assay on K-562 leukemia it was 4.35% (active); in the assay on MALME-3M melanoma it was 2.25% (active); in the assay with MDA-MB-231 breast, 54.5%; in the assay on RXF 393 renal it was 90.4%; in the assay with SF-268 CNS it was 92.4%. For the same compound, the growth is 91.7% with SF-295 CNS; 52.4% with SF-539 CNS; 58.4% with UACC-257 melanoma; 7.22% (active) in the assay on M14 melanoma; 46.1% with HCT-15 colon; 19.2% in the assay on HT29 colon. In addition, the growth with SNB-75 CNS is 123%; in the assay with SNB-19 CNS, 92.4%; in the assay on U251 CNS it was 76.9%; in the assay with PC-3 prostate, 90.3%; in the assay on UACC-62 melanoma, 18.7%; in the assay with LOX IMVI melanoma, 4.74% (active). Besides, the growth in the assay on SK-MEL-28 melanoma was 30.3%.
